In PubChem BioAssay AID504444 (National Center for Advancing Translational Sciences (NCATS), 2011):
Screen size: about 360,000 compounds; about 7,500 (2.1%) were called active. Another 20% or so got no clear call; they are omitted. The full list was thinned out, with actives kept by preference. Unmarked numbers belong to inactive results. Calls follow the shape of the dose curve; as a rule, active = well fitted inhibition curve with a large enough effect; inconclusive = small, poorly fitted or top-dose-only effect, or effect the other way; inactive = flat fitted curve, though single readings scatter.

experiment: Nrf2 qHTS screen for inhibitors; details: A549 ARE-Fluc reporter, luciferase luminescence, 18-24 h; series mostly up to 46 µM; activity change, negative = inhibition: at the top concentration; also: nearly all actives have a fitted effect of over 60% in size
Summary of the method: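 Quantitative HTS in A549 cells stably bearing an antioxidant response element-firefly luciferase construct. Inhibition of Nrf2-driven transcription was scored by luminescence after 18-24 h of compound exposure at 37 °C.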
% is scaled to controls: 0 for no effect and ±100 for the full control effect; potency is read from the fitted curve at half-maximal effect.

Compared with CCN1C[C@@H]2[C@@H]3C(=O)N(C)C(=O)[C@@H]3[C@](C)(C1=O)N2C(=O)c1ccccc1, COC(=O)[C@@]1(C)[C@H]2C(=O)N(Cc3ccccc3)C(=O)[C@H]2[C@H]2CN=C(SCC3CC3)N21 is higher in “activity change, negative = inhibition” value: -7.53% for the first, 14.1% for the second.

Compared with COc1ccc(CCNC(=O)COc2cc(C)cc3oc(=O)c(C)c(C)c23)cc1OC, COc1ccc(NC(=O)Cn2c(=O)n(CCC(C)C)c(=O)c3cccnc32)cc1Cl is higher in “activity change, negative = inhibition” value: -9.86% for the first, 5.86% for the second.

Compared with COc1ccccc1N1CCN(CCCNC(=O)c2cnn(-c3ccccc3Cl)c2C2CCN(C(=O)OC(C)(C)C)CC2)CC1, COc1ccccc1CNC(=O)CCCCn1c(=O)c2ccccc2n(CC(=O)Nc2cc(Cl)ccc2C)c1=O is higher in “activity change, negative = inhibition” value: -16.8% for the first, -15.6% for the second.

Compared with COC(=O)CN(C(=S)Nc1ccc(Cl)cc1)C1CC(=O)N(c2ccc(OC)cc2)C1=O (configuration not stated), CCOc1ccc(N2C(=O)CC(N(O)c3ccccc3)C2=O)cc1 (configuration not stated) is higher in “activity change, negative = inhibition” value: -14.1% for the first, 10.4% for the second.

First: O=C1CC(c2nnc(Cc3ccc(Cl)cc3)o2)CN1c1ccccc1 (configuration not stated)
Second: Cc1nn(-c2ccccc2)c2c1C(c1ccc(F)cc1)C(C#N)=C(N)O2 (configuration not stated)
The “activity change, negative = inhibition” value of the first is lower: -22.2% for the first, 11.2% for the second.

Compared with O=C(NCCNc1ccccc1[N+](=O)[O-])c1ccccc1F, O=C(NCCCNc1ccc([N+](=O)[O-])cc1Cl)c1ccccc1F is lower in “activity change, negative = inhibition” value: 23.8% for the first, -0.648% for the second.

First: COc1ccccc1C(=O)c1ccccc1C(=O)c1ccccc1
Second: Cc1ccc(-n2c(SCC(=O)N3c4ccccc4Sc4ccccc43)nnc2-c2ccncc2)cc1
The “activity change, negative = inhibition” value of the first is lower: 0.817% for the first, 4.11% for the second.

Going from CC1Cc2nc(SCC(=O)Nc3ccccc3F)n(C)c(=O)c2S1 (configuration not stated) to Cc1ccccc1-n1c(SCC(=O)NCc2cccs2)nnc1-c1ccncc1, the “activity change, negative = inhibition” value rises from -23.4% to 18.3%.

Compared with COCCn1c(SCC(=O)N2CCCCCC2)nc2c(c1=O)SCC2, Cc1ccccc1OCc1ccc(-c2nc(C#N)c(N3CCCCC3)o2)o1 is higher in “activity change, negative = inhibition” value: 2.1% for the first, 9.3% for the second.

First: Cc1nn(Cc2ccccc2)c2c1C(c1ccccc1)C(C#N)=C(N)O2 (configuration not stated)
Second: Cc1oc2ccc(O)c(CN3CCCCC3)c2c1C(=O)Nc1cccc(C(F)(F)F)c1
The “activity change, negative = inhibition” value of the first is lower: -4.1% for the first, 4.68% for the second.

For COc1cccc(C(=O)NC2CCN(C#N)CC2)c1, the “activity change, negative = inhibition” value was 3.93%.

In the case of CCOc1ccc(N2C(=O)CC(N(CCc3ccc(OC)c(OC)c3)C(=S)Nc3ccccc3)C2=O)cc1 (configuration not stated), the Potency is reported as 23.1 µM (active).
In the case of O=C(NCCNc1ccc([N+](=O)[O-])cc1Cl)c1ccccc1F, the Potency is reported as 16.4 µM (active).
With COCCn1c(SCC(=O)Nc2ccccc2F)nc2c(c1=O)SCC2 the Potency was 4.11 µM (active).
For COc1ccccc1C1C(C#N)=C(N)Oc2c1c(-c1ccccc1)nn2-c1ccccc1 (configuration not stated), the Potency was 20.6 µM (active).
For Cc1ccc(Nc2nc(CSc3nnc(-c4ccncc4)n3-c3ccccc3C)cs2)cc1, the Potency was 9.2 µM (active).

For COc1ccccc1Nc1c2c(nc3ccc(NC(=O)/C=C/c4cc(OC)c(OC)c(OC)c4)cc13)CCCC2, the activity change, negative = inhibition was 4.54% [at 9.27 µM].
